Paper PMC4336329 (PLoS ONE, 2015)
Hit rate of the full screen: of about 310,000 compounds, about 14,000 (4.5%) showed an effect of 50% or more. Effects have a minus sign here. For the sample, strong results were picked, then their nearest neighbours and some compounds at random.

biological target: human ether-à-go-go-related gene (hERG) potassium channel (human, UniProt Q12809); test: primary screen, population patch clamp on CHO cells stably expressing hERG; higher = less effect of the substance
Sequence (Q12809 whole entry, looked up): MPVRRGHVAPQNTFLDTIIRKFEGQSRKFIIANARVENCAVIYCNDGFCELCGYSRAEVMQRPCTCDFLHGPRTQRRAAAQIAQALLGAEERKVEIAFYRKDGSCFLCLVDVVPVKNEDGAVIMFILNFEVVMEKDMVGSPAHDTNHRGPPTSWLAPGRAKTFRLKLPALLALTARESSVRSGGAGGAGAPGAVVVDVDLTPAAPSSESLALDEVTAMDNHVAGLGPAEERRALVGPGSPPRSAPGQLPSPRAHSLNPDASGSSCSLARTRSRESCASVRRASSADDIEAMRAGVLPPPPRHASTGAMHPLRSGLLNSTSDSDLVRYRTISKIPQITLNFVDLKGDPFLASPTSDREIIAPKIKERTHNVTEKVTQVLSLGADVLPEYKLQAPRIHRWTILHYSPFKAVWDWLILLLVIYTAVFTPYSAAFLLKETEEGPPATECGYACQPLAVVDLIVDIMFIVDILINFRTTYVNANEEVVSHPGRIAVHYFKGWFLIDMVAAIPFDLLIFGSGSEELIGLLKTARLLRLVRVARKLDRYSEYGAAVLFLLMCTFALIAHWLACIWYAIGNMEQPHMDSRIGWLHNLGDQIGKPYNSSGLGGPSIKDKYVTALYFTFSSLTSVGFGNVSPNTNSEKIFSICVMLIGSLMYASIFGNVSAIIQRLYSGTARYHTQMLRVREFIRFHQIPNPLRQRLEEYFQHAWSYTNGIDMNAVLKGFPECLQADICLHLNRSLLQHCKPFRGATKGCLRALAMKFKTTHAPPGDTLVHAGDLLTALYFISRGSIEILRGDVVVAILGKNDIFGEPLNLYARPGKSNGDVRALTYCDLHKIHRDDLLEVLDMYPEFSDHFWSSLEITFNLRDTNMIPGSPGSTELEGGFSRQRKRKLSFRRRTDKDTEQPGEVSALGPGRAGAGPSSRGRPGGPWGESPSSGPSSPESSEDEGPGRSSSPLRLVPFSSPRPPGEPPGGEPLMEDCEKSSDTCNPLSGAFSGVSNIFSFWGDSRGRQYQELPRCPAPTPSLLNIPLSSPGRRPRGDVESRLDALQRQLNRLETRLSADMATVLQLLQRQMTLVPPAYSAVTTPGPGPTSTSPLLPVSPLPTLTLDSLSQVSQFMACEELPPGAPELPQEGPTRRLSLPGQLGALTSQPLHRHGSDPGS
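Further: peak tail current of the secondary pulse compared with the same well before compound.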

Compound | hERG current change (%, negative = inhibition) at 10uM
O=C(O)CCCC(=O)Nc1ccc(Cl)cc1 | 21.6%
Cc1ccccc1N1CCN(C2CCCN(C(=O)c3csc(C(C)C)n3)C2)CC1 (centres unmarked) | -43%
O=C(/C=C/c1cccs1)NC(=S)Nc1ccc(C(=O)O)cc1 | 6.78%
CC(=O)N1CCN(c2ccc([N+](=O)[O-])c(NCc3cccnc3)c2)CC1 | -22.3%
CN(C)C(=O)c1cc(C(=O)c2ccccc2Cl)c[nH]1 | 11.8%
CCn1c(SCC(=O)NCc2ccccc2)nc2ccccc2c1=O | -11.6%
Cc1nnc2ccc(-c3cccc(NC(=O)c4ccco4)c3)nn12 | -5.08%
Cc1ccc2c(c1)nnn2C1CCN(CC(=O)Nc2ccc3c(c2)OCCO3)CC1 | -55.5%
COCCNC(=O)CSc1nc2ccc(N3CCOCC3)cc2c(=O)n1Cc1ccc(OC)cc1 | -22.4%
Clc1ccc(C[n+]2cc(-c3ccc(Cl)cc3)n3c2CCC3)cc1.[Cl-] | -61.9%
Cc1cccc(NS(=O)(=O)c2nnc(NC(=O)c3cccc(C)c3)s2)c1 | 2.44%
O=C(NCC1CCCN(Cc2cccc(C(F)(F)F)c2)C1)c1ccc(F)cc1 (centres unmarked) | -58.2%
CN(c1ccc(OCC(=O)OCC(=O)Nc2c(F)c(F)c(F)c(F)c2F)cc1)S(=O)(=O)c1ccc(F)cc1 | 8.61%
O=C(C/C=N/OCc1ccc(Cl)cc1Cl)c1ccccc1 | -6.79%
COc1ccccc1CC(=O)N1CCC(n2nccc2NC(=O)C2CCOC2)CC1 (centres unmarked) | 4.83%
CCOCCCNC(=O)C(c1ccc(OC)cc1)N(Cc1ccc2c(c1)OCO2)C(=O)CNC(C)=O (centres unmarked) | 15.3%
CN(C)c1cc(-c2ccc(C#N)cc2)oc(=O)c1Cl | -50.1%
Cc1ccc(CSC2=Nc3ccccc3C3=NC(CCC(=O)NCc4ccco4)C(=O)N23)cc1 (centres unmarked) | -68.8%
Cc1cccc(C)c1NC(=O)CN(C)C(=O)CCc1nc2sc3c(c2c(=O)[nH]1)CCCC3 | 5.53%
COc1ccc(Cl)cc1NC(=O)CCN1CCN(Cc2ccccc2)CC1 | -64.6%
CC(C)N1CCN(Cc2cnc(-c3ccccc3)s2)CC1CCO (centres unmarked) | -9.9%
CCOc1cc2[nH]c(=O)n(CCCC(=O)NCc3ccco3)c(=O)c2cc1OCC | 5.83%

Compound | hERG current change (%, negative = inhibition) at 10uM
COc1ccc(OC)c(C2=NOC(C(=O)NCc3cccnc3)C2)c1 (centres unmarked) | -62%
COc1cc(OC)c(C2SCCS2)c(OC)c1 | 2.14%
Cc1ccc(C(O)(C(=O)NNc2ccc3ccccc3[nH+]2)c2ccc(C)cc2)cc1.[Cl-] | 12.9%
O=C(Nc1cccc(-c2ccc(F)cc2)c1)C1CCCN(Cc2cccnc2)C1 (centres unmarked) | -60.2%
Cn1c(CC(=O)Nc2ccccc2)nnc1SCCOc1ccccc1 | 2.08%
CCOc1ccc(NC(=O)C(CC(=O)O)Cc2ccc(Br)cc2)cc1 (centres unmarked) | 11.1%
CN1CCC(OC(=O)COc2ccc(C(C)(C)C)cc2)CC1.Cl | -28.7%
COc1ccc(CCNC(=O)c2cc([N+](=O)[O-])ccc2N2CCOCC2)cc1 | -33%
CCCCNC(=O)c1ccc(CNS(=O)(=O)c2ccc(Br)cc2)cc1 | 2%
C=CCc1ccc(OCCOc2cccc3ccc(C)nc23)c(OC)c1.O=C(O)C(=O)O | -6.6%
COc1ccccc1CNC(=O)c1cc(-c2ccccc2C)nn1CC1CC(c2cccnc2)=NO1 (centres unmarked) | -2.89%
O=C(NCc1ccccc1)C1=C[C@H](c2coc3ccccc3c2=O)C[C@H](OCCCCO)O1 | -55.4%
Cc1ccc(-n2c(SCCN)nnc2-c2cccc(C)c2)cc1.O=C(O)C(=O)O | -38%
O=C(c1ccccc1)N1CCCC(c2nc3c(nnn3Cc3ccccc3)c(=O)[nH]2)C1 (centres unmarked) | -3.63%
O=S(=O)(NCC(c1cccnc1)N1CCN(c2ccc(F)cc2)CC1)c1cccs1 (centres unmarked) | -71.7%
CCS(=O)(=O)N1CCN(Cc2ccncc2)CC1.O=C(O)C(=O)O | 13.2%
COc1ccccc1CNCC(O)(c1ccc(Cl)cc1)c1ccc(Cl)cc1 | -13.7%
O=C(/C=C/c1ccc(Cl)cc1)N1CCN(Cc2ccccc2)CC1 | -35.6%
CCOc1ccc(NC(=O)CSc2nnc(Cn3c(=O)sc4ccccc43)n2C)cc1 | -4.3%
CCC(=O)Nc1cccc(NC(=O)CSc2nc3c(c(=O)n(C)c(=O)n3C)n2C)c1 | 18%
O=C(c1ccccc1[N+](=O)[O-])N1CCCC(C(=O)N2CCCCCC2)C1 (centres unmarked) | 10.6%
CCN(CC)S(=O)(=O)c1cccc(C(=O)NCCCN2CCOCC2)c1 | 9.9%

Compound | hERG current change (%, negative = inhibition) at 10uM
CCOc1ccc(N2CC(C(=O)Nc3cc(Cl)ccc3-n3cncn3)CC2=O)cc1 (centres unmarked) | -64.2%
CCN(CC)CCOC(=O)c1ccc([N+](=O)[O-])cc1.Cl | -23.1%
CC(Oc1ccc2c(-c3ccccc3)cc(=O)oc2c1)C(=O)N[C@H](Cc1c[nH]c2ccccc12)C(=O)O (some centres unmarked) | 7.48%
O=C(NCc1ccco1)c1ccc(Cl)c(S(=O)(=O)N2CCOCC2)c1 | -7.4%
CN(C)c1cc(NC(=O)CNC(C)(C)C)c2ccccc2n1.O=C(O)C(=O)O | -24.4%
c1ccc(CSc2ccc3nnc(-c4ccccn4)n3n2)cc1 | -69.5%
CCCOC(=O)c1ccc(NC(=O)Oc2ccccc2)cc1 | 3.21%
CCCCn1nc(C(=O)N(CC)CC(=O)Nc2c(F)cccc2F)c2ccccc2c1=O | -7.72%
CC(=O)CCc1ccc(OCCCCN2CCC(Cc3ccccc3)CC2)cc1.O=C(O)C(=O)O | -79.5%
CCOC(=O)c1ccc(S(=O)(=O)N2CCC(C(=O)NCc3ccccc3OC)CC2)cc1 | -22.5%
O=C(Nc1ccc2nc3ccccc3nc2c1)c1ccc(Br)cc1 | 17.9%
COc1cccc(N2CCN(C(=O)c3cc4c(=O)n(Cc5ccccc5)ccc4nc3C)CC2)c1 | -49.8%
CCCCCCn1c(N2CCCC2)nc2c1c(=O)n(C)c(=O)n2C | -1.96%
COC(=O)c1cccc(NS(=O)(=O)c2ccc(OC)cc2)c1C | -1.48%
COCCCn1c(SCC(=O)N2CCOCC2)nc2ccccc2c1=O | -5.65%
Cc1ccc(NC(=O)Cn2ccc([N+](=O)[O-])n2)cc1C | 14.2%
Cc1ccc(S(=O)(=O)N2C(=O)/C(=C3\SC(=S)NC3=O)c3ccccc32)cc1 | 10%
Cc1cc(OC(C)C(=O)NCCN2CCOCC2)c2c(C)c(C)c(=O)oc2c1 (centres unmarked) | 9.89%
CCOc1ccc(-c2cnc(NCc3cccc4ccccc34)n2CCOC)cc1.O=C(O)C(=O)O | -58.8%
COc1ccc(C(=O)N2CCCC(CCC(=O)NCc3ccc(F)c(F)c3)C2)cc1F (centres unmarked) | -22.8%
CCOP(=O)(OCC)c1nc(-c2ccccc2)oc1N1CCCCC1 | 4.4%
COc1ccc(CN2CCc3c([nH]c4ccccc34)C2)cc1Br | -45.9%

Compound | hERG current change (%, negative = inhibition) at 10uM
COC(CNC(=O)CCc1c(C)nc2c(-c3ccc(F)cc3)c(C)nn2c1C)OC | -21.8%
Cc1ccccc1-c1nnc(CN2CCN(C(=O)c3ccco3)CC2)o1 | -14.2%
CCN(CC)S(=O)(=O)c1ccc(-c2nnc(SCC(=O)Nc3nnc(C)s3)n2CC)cc1 | 12.2%
CC(C)(C)c1ccc(C(=O)NCCCN2CCN(CCCNC(=O)c3ccc(C(C)(C)C)cc3)CC2)cc1 | -63.6%
O=c1cc(CSc2nc(NCc3ccccc3)c3ccccc3n2)nc2ccc(Cl)cn12 | -59.3%
CN(CC(=O)NCCN1CCN(Cc2ccccc2)CC1)S(=O)(=O)c1cccc2nsnc12 | -25.4%
CCC(C)N=CC1=C(O)CC(c2ccccc2)CC1=O (centres unmarked) | -4.11%
Cn1cc(CN2CCC(n3nccc3NC(=O)CCOc3ccccc3)CC2)cn1 | 17.1%
CC(C)(C)OC(=O)N[C@@H](Cc1c[nH]c2ccccc12)c1nnc(SCC(N)=O)o1 | -3.96%
COc1ccc(S(=O)(=O)N2CCC(C(=O)c3ccc4c(c3)OCCO4)CC2)cc1 | -6.76%
Cc1cccc(-n2cnc3cc(C(=O)N4CCCCC4)ccc32)c1 | -21.3%
CCOC(=O)c1nc2nc(C)c(Cl)c(=O)n2[nH]1 | 0.341%
Cc1ccc(C)c(N2CCN(c3ncccc3[N+](=O)[O-])CC2)c1 | 2.42%
COc1cc([N+](=O)[O-])ccc1NC(=O)C[n+]1ccccc1C.[Cl-] | 11%
O=C(CCC(=O)N(CC(=O)NC1CCCC1)c1ccc(F)cc1)Nc1nccs1 | 4.37%
CCOC(=O)c1c(NC(=O)CSc2cccc[n+]2[O-])sc(C(=O)Nc2ccccc2)c1C | -30.1%
COc1ccc(C(C(O)C(=O)c2c[nH]c3ccccc23)N2CCN(c3ccccc3)CC2)cc1 (centres unmarked) | -13.8%
Cc1ccccc1OCCNc1cc(N2CC(C)NC(C)C2)ccc1[N+](=O)[O-] (centres unmarked) | -12.3%
CCOc1ccc(NC(=O)CN2CCN(c3ccc(F)cc3)CC2)cc1 | -22.2%
COc1ccccc1-n1cnc2cc(NCc3ccco3)ccc21 | -20.7%
